Most compounds without a hit are left out; they make up all but 2.7% or so of the library.
PAFAH1B2 FP inh: PAFAH1B2 enzyme inhibitors, primary screen, biochemical, fluorescence polarization, human | Platelet-activating factor acetylhydrolase IB subunit alpha2 (Homo sapiens), P68402 | recombinant PAFAH1B2, FP-rhodamine activity probe | 1.2% of 340,000 active | AID 492953, 2010 | inhibition, % at 3.39 µM;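 active means inhibition above the mean of all tested compounds plus 3 SD, cut at about 24% in these data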;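 further: 0% = enzyme with DMSO and 100% = wells lacking PAFAH1B2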
pPAFAH inh: pPAFAH enzyme inhibitors, primary screen, biochemical, fluorescence polarization, human; recombinant pPAFAH, FP-rhodamine probe fluorescence polarization; inhibition, % at 3.39 µM; 1.5% of 330,000 active; AID 463082, 2010;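 active means inhibition above the mean inhibition across the screen plus 3 SD, cut at about 25% in these data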;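 further: inhibitors block binding of the rhodamine activity-based probe so polarization drops; 0% = enzyme with DMSO and 100% = wells lacking pPAFAH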
Target sequence (Q13093 whole entry, looked up): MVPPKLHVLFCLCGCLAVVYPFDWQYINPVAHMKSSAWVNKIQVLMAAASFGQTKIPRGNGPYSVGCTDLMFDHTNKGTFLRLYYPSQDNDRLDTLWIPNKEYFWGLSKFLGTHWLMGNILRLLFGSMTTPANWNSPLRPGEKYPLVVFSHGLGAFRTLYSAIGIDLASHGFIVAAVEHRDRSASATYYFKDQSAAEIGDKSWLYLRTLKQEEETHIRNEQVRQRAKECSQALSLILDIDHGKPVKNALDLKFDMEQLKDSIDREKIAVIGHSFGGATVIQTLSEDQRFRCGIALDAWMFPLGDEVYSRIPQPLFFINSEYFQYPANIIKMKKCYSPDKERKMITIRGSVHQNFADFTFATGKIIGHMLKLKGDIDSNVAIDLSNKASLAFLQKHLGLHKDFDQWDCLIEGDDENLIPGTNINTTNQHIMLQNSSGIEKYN
PAFAH2 inh: PAFAH2 enzyme inhibitors, primary screen, biochemical, fluorescence polarization, human | inhibition, % at 3.39 µM | recombinant PAFAH2, FP-rhodamine activity probe | AID 492956, 2010 | Platelet-activating factor acetylhydrolase 2, cytoplasmic (Homo sapiens), Q99487 | 0.99% of 340,000 active;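 active means inhibition above the mean over all tested compounds plus 3 SD, cut at about 30% in these data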;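 further: inhibitors block probe labeling of enzyme so polarization drops; 0% = enzyme with DMSO and 100% = wells lacking PAFAH2 protein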
PAFAH1B3 inh: PAFAH1B3 enzyme inhibitors, primary screen, biochemical, fluorescence polarization, human | recombinant PAFAH1B3, FP-rhodamine probe | 0.28% of 340,000 active | inhibition, % at 3.39 µM | Platelet-activating factor acetylhydrolase IB subunit alpha1 (Homo sapiens), Q15102;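 active means inhibition above the screen-wide average of all tested compounds plus 3 SD, cut at about 25% in these data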;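 further: 0% = enzyme with DMSO only and 100% = wells lacking PAFAH1B3 protein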
Target sequence (Q15102 whole entry, looked up): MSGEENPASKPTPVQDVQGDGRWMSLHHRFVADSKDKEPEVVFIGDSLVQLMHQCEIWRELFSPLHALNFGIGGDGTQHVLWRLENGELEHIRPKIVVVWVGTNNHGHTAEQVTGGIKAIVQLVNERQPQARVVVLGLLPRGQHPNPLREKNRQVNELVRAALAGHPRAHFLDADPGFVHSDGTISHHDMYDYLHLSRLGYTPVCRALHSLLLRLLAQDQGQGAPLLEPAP
TCR-CD3 inh: inhibitors of human TCR-CD3 interaction, primary screen, biochemical, fluorescence, TAMRA-labeled TCR probe | T-cell receptor (TCR) | inhibition, % at 9.4 µM | 0.37% of 360,000 active | AID 651800, 2012; in the data active means inhibition above about 19%;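 further: recombinant mutant TCR 2C K166C tagged with TAMRA read by polarization; 0% = receptor in buffer alone and 100% = receptor with positive control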
pPAFAH FP conf: pPAFAH (PLA2G7) enzyme inhibitors, confirmation, biochemical, fluorescence polarization, human; shares compounds with pPAFAH inh; recombinant pPAFAH, FP-Rh probe fluorescence polarization; inhibition, % at 3.39 µM; 72% of 2,300 active;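 active means mean inhibition of the triplicate above the hit cutoff set for the earlier primary screen, cut at about 25% in these data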;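 further: 0% = enzyme with DMSO and 100% = wells lacking pPAFAH enzyme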
Active calls of the source: *.

O=C(c1cccs1)C1CCCN(Cc2nc(Cc3ccccc3F)no2)C1 (stereo unspecified) was read as PAFAH1B2 FP inh -3, pPAFAH inh 2, PAFAH2 inh -5, PAFAH1B3 inh 4 and TCR-CD3 inh 4.
Screening O=C(N/N=C/c1ccccc1)c1ccc(-c2ccccc2)cc1 returned PAFAH1B2 FP inh 0, pPAFAH inh 69*, PAFAH2 inh -10, PAFAH1B3 inh 0, TCR-CD3 inh 1 and pPAFAH FP conf 6.
`CCOC(=O)c1c(C)n(-c2ccc(C)cc2)c2ccc(OCC(O)CNCC3CCCO3)cc12` (stereo unspecified) gave PAFAH1B2 FP inh 5, pPAFAH inh 71*, PAFAH2 inh -1, PAFAH1B3 inh 5 and pPAFAH FP conf 70*.
Screening CC(=O)c1cccc(NC(=O)COC(=O)c2ccccn2)c1 returned PAFAH1B2 FP inh -1, pPAFAH inh 4, PAFAH2 inh -4, PAFAH1B3 inh -4 and TCR-CD3 inh 5.
Screening CN(Cc1cnccn1)C(=O)CC1C(=O)NCCN1Cc1ccc(F)cc1Cl (stereo unspecified) returned PAFAH1B2 FP inh 0, pPAFAH inh -4, PAFAH2 inh 5, PAFAH1B3 inh -2 and TCR-CD3 inh -3.
Screening O=C1c2ccc(-c3ccc(F)cc3OCc3ccccc3)cc2S(=O)(=O)c2cccc(C(=O)N3CCCC3)c21 returned PAFAH1B2 FP inh 12, pPAFAH inh 46*, PAFAH2 inh 8, PAFAH1B3 inh 5 and pPAFAH FP conf 45*.
COc1ccccc1-c1csc(C(C)(O)c2cccc(F)c2)n1 (stereo unspecified) was read as TCR-CD3 inh 9.
Screening O=C(CCS(=O)(=O)c1ccc(Br)cc1)N1CCN(c2ccc(Cl)cc2)CC1 returned PAFAH1B2 FP inh 10, pPAFAH inh -5, PAFAH2 inh 10, PAFAH1B3 inh 6 and TCR-CD3 inh 2.
Screening O=C(O)/C(CC(=O)c1ccc(Cl)cc1)=N/Nc1ccc([N+](=O)[O-])cc1[N+](=O)[O-] returned PAFAH1B2 FP inh 20, pPAFAH inh 35*, PAFAH2 inh 21, PAFAH1B3 inh 10, TCR-CD3 inh 3 and pPAFAH FP conf 72*.
C[C@H](c1ccccc1)N1C[C@@H](COCc2ccccc2)Oc2cccc(Oc3ccc(C(C)(C)C)cc3)c2S1(=O)=O was read as TCR-CD3 inh 7.
`OC[C@H]1O[C@@H](c2nc(-c3ccc4[nH]ccc4c3)no2)[C@H](O)[C@@H](O)[C@H]1O` gave TCR-CD3 inh -4.
`COc1cc(OC)c(C(=O)OCC(=O)Nc2cc(C)on2)cc1OC` gave PAFAH1B2 FP inh -3, pPAFAH inh -1, PAFAH2 inh 5, PAFAH1B3 inh 4 and TCR-CD3 inh -8.
Screening O=[N+]([O-])c1cccc(N/N=C/c2cccc(O)c2O)c1 returned PAFAH1B2 FP inh -2, pPAFAH inh 60*, PAFAH2 inh 8, PAFAH1B3 inh 17, TCR-CD3 inh 7 and pPAFAH FP conf 66*.
`COc1ccc(CCNC(=O)c2ccc3nc(-c4ccco4)c(-c4ccco4)nc3c2)cc1OC` gave PAFAH1B2 FP inh 11, pPAFAH inh 44*, PAFAH2 inh 23, PAFAH1B3 inh 22 and pPAFAH FP conf 20.
COc1cccc(N/N=C/c2cccc(Br)c2O)c1 was read as PAFAH1B2 FP inh 7, pPAFAH inh 8, PAFAH2 inh 29, PAFAH1B3 inh 6 and TCR-CD3 inh 0.
For CCCCn1c(N)c(N(CCOC)C(=O)c2ccc(-c3cccc(C(F)(F)F)c3)o2)c(=O)[nH]c1=O the results were PAFAH1B2 FP inh 2, pPAFAH inh 39*, PAFAH2 inh -10, PAFAH1B3 inh 1, TCR-CD3 inh 6 and pPAFAH FP conf 17.
Screening Cc1ccc(C(=O)CSc2nnc3n2CCCCC3)s1 returned PAFAH1B2 FP inh -1, pPAFAH inh 0, PAFAH2 inh -1, PAFAH1B3 inh -2 and TCR-CD3 inh -5.
COC(=O)c1cc(S(=O)(=O)NCC2CCN(C(=O)C(=O)c3cc4ccccc4o3)CC2)cs1 was read as TCR-CD3 inh -5.
`CC(C)(C)c1ccc(O)c(N=Cc2cc3c(cc2[N+](=O)[O-])OCO3)c1` gave PAFAH1B2 FP inh 2, pPAFAH inh 41*, PAFAH2 inh 5, PAFAH1B3 inh 12, TCR-CD3 inh 17 and pPAFAH FP conf 15.
COc1cccc(NC(=O)CSc2nnc(-c3ccco3)c(-c3ccco3)n2)c1 was read as PAFAH1B2 FP inh 6, pPAFAH inh 41*, PAFAH2 inh 23, PAFAH1B3 inh 22, TCR-CD3 inh 20* and pPAFAH FP conf 17.
For COc1cc2c(cc1OC)C(c1ccccc1C)CC(=O)N2 (stereo unspecified) the results were PAFAH1B2 FP inh 3, pPAFAH inh 67*, PAFAH2 inh 1, PAFAH1B3 inh 6, TCR-CD3 inh -2 and pPAFAH FP conf 3.
For Cc1ccc(C2C(C#N)=C(N)Oc3c2sc2ccccc32)o1 (stereo unspecified) the results were pPAFAH inh 38* and pPAFAH FP conf 30*.
`COc1ccc(-c2csc(Nc3ccc(S(=O)(=O)Nc4cc(C)on4)cc3)n2)cc1C` gave PAFAH1B2 FP inh 14, pPAFAH inh 40*, PAFAH2 inh 37*, PAFAH1B3 inh 10, TCR-CD3 inh 6 and pPAFAH FP conf 62*.
For COc1cc2cc(Oc3ccc4ccc(=O)oc4c3)c(=O)oc2cc1O[C@@H]1O[C@H](CO)[C@@H](O)[C@H](O)[C@H]1O the results were PAFAH1B2 FP inh 8, pPAFAH inh 50*, PAFAH2 inh 15, PAFAH1B3 inh 20, TCR-CD3 inh 4 and pPAFAH FP conf 18.
`Cn1cccc1/C=N/NC(=O)c1cc2ccccc2cc1O` gave PAFAH1B2 FP inh 12, pPAFAH inh 51*, PAFAH2 inh 5, PAFAH1B3 inh 21, TCR-CD3 inh -2 and pPAFAH FP conf 9.
Cc1ccc(NC(=O)N/C=C/c2ccccc2)cc1 was read as PAFAH1B2 FP inh 0, pPAFAH inh 39*, PAFAH2 inh -1, PAFAH1B3 inh -8, TCR-CD3 inh 10 and pPAFAH FP conf 0.
`O=[N+]([O-])c1ccccc1N/N=C/c1cccc(O)c1O` gave PAFAH1B2 FP inh -2, pPAFAH inh 50*, PAFAH2 inh 2, PAFAH1B3 inh 0, TCR-CD3 inh -5 and pPAFAH FP conf 14.
For O=C(CNC(c1ccccc1)c1ccccc1)Nc1ccccc1F the results were PAFAH1B2 FP inh 6, pPAFAH inh 47*, PAFAH2 inh 6, PAFAH1B3 inh -4, TCR-CD3 inh 1 and pPAFAH FP conf -4.

Screening results from PubChem BioAssay.
